Assay results as given in the OligoGym collection.

target: MTDH; assay: pooled miR-30 sensor sort-seq; sequence = guide strand; conditions: shRNA
Further: reference of the scale not given here.

Q: With TTACACTTTGAGGTGTTCGAAC as the sequence, how does the sensor-assay potency score (higher = more potent) read?
A: -0.892

Q: For TAAATTAAGATCGTTCTTGTTC, which sensor-assay potency score (higher = more potent) is on record?
A: 0.14

Q: How did the sensor-assay potency score (higher = more potent) turn out when TTAGAAGTGAAGCTCTTTCTTC was run?
A: -0.219

Q: With TATTCTTCTTGGAACCAACAGG as the sequence, how does the sensor-assay potency score (higher = more potent) read?
A: -0.744

Q: How did the sensor-assay potency score (higher = more potent) turn out when TTCTCGGACAGTTTCTTCCGGT was run?
A: -0.0604

Q: How did the sensor-assay potency score (higher = more potent) turn out when TTCTAATTCTTCTGTGTCCTGT was run?
A: 0.277

Q: With TTGCTTACTAATCTGTAGGCAA as the sequence, how does the sensor-assay potency score (higher = more potent) read?
A: -0.352

target: MTF2; assay: as above; conditions: shRNA

Q: With TTTGCAGCACTGTAGCATCTTC as the sequence, how does the sensor-assay potency score (higher = more potent) read?
A: -0.454

Q: For TATTCTGGTCCAGAACTGCAGA, which sensor-assay potency score (higher = more potent) is on record?
A: -0.798

Q: Which sensor-assay potency score (higher = more potent) does the source give for TTCCACAAGATACTGCACCTTT here?
A: 0.329

Q: With TATAGAACAAGGTAAATCCAAA as the sequence, how does the sensor-assay potency score (higher = more potent) read?
A: -1.04

Q: With TTTTTTTCTATGCCATTGCTTA as the sequence, how does the sensor-assay potency score (higher = more potent) read?
A: -0.923

Q: How did the sensor-assay potency score (higher = more potent) turn out when TTATCTTTTTGATAGTGCCAAG was run?
A: -1.55

Q: For TTGACATATTGTACAGACCATT, which sensor-assay potency score (higher = more potent) is on record?
A: -1.28

Q: TACTCTTCTTGACATATTGTAC was tested. Which sensor-assay potency score (higher = more potent) did it give?
A: -0.653

Q: Which sensor-assay potency score (higher = more potent) does the source give for TTTGGCTTTATGTCCATCCTGT here?
A: 0.854

Q: How did the sensor-assay potency score (higher = more potent) turn out when TAAAACAAGCCATCTGACCATC was run?
A: -1.1

Q: Which sensor-assay potency score (higher = more potent) does the source give for ATGATTGAGTTGTAACTCCTGA here?
A: -0.17

Q: With TTTATCTTTTTGATAGTGCCAA as the sequence, how does the sensor-assay potency score (higher = more potent) read?
A: -0.334

target: MTFP1; assay: as above; conditions: shRNA

Q: Which sensor-assay potency score (higher = more potent) does the source give for TCCGCCAGCACGTAGGAGCTGG here?
A: -1.34

Q: For TGTTGGGTAGAGCTTGCGCAGG, which sensor-assay potency score (higher = more potent) is on record?
A: -1.71

Q: For TATCGCACCCACGTGTCCCGGT, which sensor-assay potency score (higher = more potent) is on record?
A: -0.561

Q: For TCCACCGACCTCTCCAGCCTTC, which sensor-assay potency score (higher = more potent) is on record?
A: -1.18

Q: With TAGGAGGTTGACATGAAGCAGG as the sequence, how does the sensor-assay potency score (higher = more potent) read?
A: -1.07

Q: With TCAGCCACACCACCGCCGCTGG as the sequence, how does the sensor-assay potency score (higher = more potent) read?
A: -1.36

Q: How did the sensor-assay potency score (higher = more potent) turn out when TAGCTCAGCCACACCACCGCCG was run?
A: -0.967

Q: With TTTGTCAATGGCATCCGCCAGC as the sequence, how does the sensor-assay potency score (higher = more potent) read?
A: -0.615

Q: TTGGACACCAGGGAGCCAGGTG was tested. Which sensor-assay potency score (higher = more potent) did it give?
A: -0.945

Q: With TTGTCTCTAAGCTTCTGTCCAG as the sequence, how does the sensor-assay potency score (higher = more potent) read?
A: -0.49

Q: For TGTCTCTAAGCTTCTGTCCAGC, which sensor-assay potency score (higher = more potent) is on record?
A: -0.761

Q: With TAGAGCTTGCGCAGGCTGGAGT as the sequence, how does the sensor-assay potency score (higher = more potent) read?
A: -0.938

target: MTG1; assay: as above; conditions: shRNA

Q: TTTGTTGAGGGTGTACAGCAGG was tested. Which sensor-assay potency score (higher = more potent) did it give?
A: -0.227

Q: How did the sensor-assay potency score (higher = more potent) turn out when TTTTGGACATCACAGCTCTGGT was run?
A: -1.25

Q: Which sensor-assay potency score (higher = more potent) does the source give for ATTTTGGACATCACAGCTCTGG here?
A: -0.514

Q: For TTATAGCTTTAACTCCTTCTGA, which sensor-assay potency score (higher = more potent) is on record?
A: -0.275

Q: For TTTCCCTTTCCTGAGGTGCTGC, which sensor-assay potency score (higher = more potent) is on record?
A: -0.722

Q: How did the sensor-assay potency score (higher = more potent) turn out when TTCTCCTTCTAAGTGTTGCATA was run?
A: -0.79

Q: With TTGGACATCACAGCTCTGGTGA as the sequence, how does the sensor-assay potency score (higher = more potent) read?
A: -0.544

Q: With TCATCCTTTACACAGTTGGTAA as the sequence, how does the sensor-assay potency score (higher = more potent) read?
A: -1.44

Q: TATAGCTTTAACTCCTTCTGAG was tested. Which sensor-assay potency score (higher = more potent) did it give?
A: -0.0288
